Bioassay records from PubChem.
RORg inh: blocks mouse ROR gamma transcriptional activity; actives 5.4% (n = 310,000); AID 2551; Drosophila S2 Gal4-RORgamma UAS-luciferase reporter, 20 h; Potency, µM (top dose mostly 53.6 µM), for inactives: top-dose activity change, negative = inhibition, actives largely listed as inhibitors; P51450; further: potency means the concentration at half of the fitted maximal effect; on the % scale 0 is the no-effect control and ±100 the full control effect; nearly all actives have a fitted effect of over 60% in size
Target sequence (P51450 whole entry, looked up, the tested form may be a part): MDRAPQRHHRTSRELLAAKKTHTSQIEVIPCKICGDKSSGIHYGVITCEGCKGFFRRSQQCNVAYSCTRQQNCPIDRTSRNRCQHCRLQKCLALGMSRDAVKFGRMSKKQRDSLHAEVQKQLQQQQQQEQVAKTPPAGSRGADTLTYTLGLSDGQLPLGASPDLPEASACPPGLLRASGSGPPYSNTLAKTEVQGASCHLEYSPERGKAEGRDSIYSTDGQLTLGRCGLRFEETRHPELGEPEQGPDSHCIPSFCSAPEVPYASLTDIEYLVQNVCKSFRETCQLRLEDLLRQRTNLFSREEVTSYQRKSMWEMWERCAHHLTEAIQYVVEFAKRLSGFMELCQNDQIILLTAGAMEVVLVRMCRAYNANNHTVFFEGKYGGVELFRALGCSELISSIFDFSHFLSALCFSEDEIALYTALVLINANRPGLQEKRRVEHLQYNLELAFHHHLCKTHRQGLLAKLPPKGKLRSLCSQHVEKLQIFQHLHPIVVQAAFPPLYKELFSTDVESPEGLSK
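Luminescence from a UAS-regulated Photinus luciferase reporter in stably transfected Drosophila Schneider cells is measured; decreased signal marks ROR gamma inhibition. Fusion expression is induced by 700 uM copper sulfate for 20 hr.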
Gal4-VP16 FLuc: Gal4-VP16 reporter inhibition counter-screen | Drosophila S2 Gal4-VP16 UAS-luciferase, luminescence, 20 h | Potency, µM (highest dose often 53.6 µM), for inactives: at the highest dose activity, negative = inhibition, most hits filed as inhibitors | actives 3.5% (n = 310,000) | AID 2546;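 further: Gal4-VP16 expression switched on by copper sulfate through the metallothionein promoter; potency means the concentration at half of the fitted maximal effect; on the % scale 0 is the no-effect control and ±100 the full control effect; nearly all actives have a fitted effect of over 50% in size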
SW480 rereplic: induces DNA re-replication in SW480 colon adenocarcinoma cells; SW480 DNA re-replication, Hoechst DNA content imaging, 48 h; Potency, µM (titrated, usually from 46.1 µM), inactives show at the top dose re-replication activation, usual class: activators; actives 1.8% (n = 340,000); AID 624297; further: potency means the concentration at half of the fitted maximal effect; % of control where 0% means no effect; nearly all actives have a fitted effect of over 55% in size
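Per well, 250 cells were exposed to pinned compound for 48 hr. Nuclear DNA was visualised with Hoechst (40 min, 37 C) and total object intensity recorded by fluorescence scanning.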
IL-1B inflam inh: blocks inflammasome-driven IL-1 beta release; THP-1 LPS/ATP IL-1B secretion, AlphaLISA, 16 h; hits give low values; actives 4.7% (n = 360,000); activity change, % at 57.5 µM; in the data active means activity change below about -50%; inconclusive means mostly about -30% to -49%; further: on the % scale 0 is the no-effect control and ±100 the full control effect
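Secreted IL-1B measured by AlphaLISA bead assay after 16 h compound exposure of THP-1 cells; compounds (final up to 57.5 uM) added 1 h before LPS (250 ng/mL) and ATP (1.25 mM) stimulation; lower signal means less secretion.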
MCF10A rereplic: inducers of DNA re-replication in MCF 10A breast cells; actives 2.9% (n = 350,000); MCF 10A DNA re-replication, Hoechst nuclear intensity, 48 h; Potency, µM (top dose mostly 46.1 µM), without a hit: top-dose activity, positive = re-replication, most hits filed as activators; further: potency means the concentration at half of the fitted maximal effect; % of control where 0% means no effect; nearly all actives have a fitted effect of over 50% in size
An asterisk follows results filed as active; ? = inconclusive; / = not tested or not shown; [ ] = remark or other dose. Compounds with a hit are over-represented: about 11% of the library has one in this group of screens. Unless noted, the call rests on the fitted dose curve; in most records, active means well fitted curve in the direction sought with a large enough effect; inconclusive means small, poorly fitted or top-dose-only effect, or another doubt; inactive means no such curve, though single readings can be large; an effect the other way counts as inactive or inconclusive.

SMILES	RORg inh	Gal4-VP16 FLuc	SW480 rereplic	IL-1B inflam inh	MCF10A rereplic
Cc1c(C)c2c(c(C)c1O)CC[C@@](C)(C(=O)O)O2	5.1%[16.9 µM]	-13.8%[17 µM]	/	/	/
COc1cc2nc3c(c([Si](C)(C)C(C)(C)C)c2cc1OC)Cn1c-3cccc1=O	17.0%	-2.3%	/	/	/
O=C(Nc1ccc(F)cc1)N(CCCN1CCOCC1)Cc1cc2cc3c(cc2[nH]c1=O)OCCO3	44.7%	6.4%	-7.7%	-15.7	6.5%
CC1CCCC(C)N1NC(=S)Nc1ccc(OC(F)F)cc1 (centres undefined)	3.16µM*	6.31µM*	/	6.4	0.3%
Cc1cccc(NC(=S)NC2CC3CCCC(C2)N3Cc2ccco2)c1 (centres undefined)	11.2µM*	?	17.4%	-15.8	11.9%
O=C(O)c1cc(S(=O)(=O)N2CCCCC2)ccc1N1CCCCC1	/	/	-9.0%	10.8	-0.9%
O=C1c2cccc3cc([N+](=O)[O-])cc(c23)C(=O)N1CC1CCCO1 (centres undefined)	-13.4%	2.0%	?	-72.5*	10.1%
O=C1Nc2ccc(Br)cc2/C1=C/C1CC=CCC1 (centres undefined)	?	?	?	-98.8*	?
C/C(=N\Nc1ccc([N+](=O)[O-])cc1)c1cc2ccccc2o1	?	-14.2%	23.9%	28.0	2.91µM*
O=C(Nc1ccc(-c2cn3ccccc3n2)cc1)c1ccc(Cl)cc1	-43.2%	1.5%	22.1%	21.0	10.5%
CCOc1ccc(/C=C/c2c([N+](=O)[O-])c(=O)n(C)c(=O)n2C)cc1	-19.9%	-9.9%	?	-93.3*	?
COC(=O)c1c(C)[nH]c(-c2csc(N)n2)c1C	17.7%	-14.5%	14.6µM*	65.0	?
O=C(NN1C(=O)/C(=C/C=C/c2ccccc2)SC1=S)c1ccncc1	-1.6%	-6.9%	-1.8%	-71.6*	18.4µM*
COc1ccc([C@@H]2C[C@H]3[C@@H](CN2S(=O)(=O)c2ccccc2)C(=O)C[C@@H](c2ccc(OC)cc2)N3S(=O)(=O)c2ccccc2)cc1	/	/	/	8.7	/
COc1ccc(CCNC(=O)C(F)(F)F)cc1S(N)(=O)=O	/	/	/	22.5	/
Cc1ccccc1OCC(=O)N1N=C(C(F)(F)F)CC1(O)C(C)(C)C (centres undefined)	?	?	0.1%	-10.9	3.1%
O=C(N/C(=C\c1ccccc1)C(=O)N1CCCCC1)c1ccc(Br)o1	8.9%	-4.2%	1.1%	6.9	-12.9%
CC1(C(=O)NCCC#N)CCN1C(=O)C1(c2ccccc2)CCCC1 (centres undefined)	/	/	/	20.6	/
COc1cccc(NC(=O)CCSc2ccc3ccccc3n2)c1	-44.6%	-25.3%	0.3%	19.4	10.4%
O=C1N/C(=C\c2ccc(N3CCOCC3)c(F)c2)C(=O)N1Cc1ccccc1	10.0%	-10.4%	-5.2%	32.0	?
COCCCn1c(=N)c(C(=O)NCc2ccc3c(c2)OCO3)cc2c(=O)n3cccc(C)c3nc21	/	/	?	0.4	10.6%
O=C(COC(=O)CCc1nc2ccccc2n1-c1ccccc1)Nc1ccc(N2CCCCC2)cc1	?	6.31µM*	-3.0%	24.5	0.9%
